High-throughput results deposited in PubChem by The Scripps Research Institute Molecular Screening Center.
A selection: hits, their analogues and other compounds. The true share with any hit is near 4.5%.
DAX1 inh-1: inhibits human nuclear receptor DAX1; AID 504766; 0.99% of 340,000 active; P51843; HEK293 Gal4-DAX1 luciferase reporter, luminescence; inhibition, % at 6.75 µM;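 active = inhibition above the mean over all tested compounds plus 3 SD, cut at about 4.2% in these data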;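 also: 0% = DAX1-transfected cells with DMSO and 100% = empty-vector control cells with DMSO; inhibition shows as a rise in luminescence from relieved DAX1 repression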
hcDAF-12 act: activates DAF-12 receptor from parasite H. contortus; HEK293 hcDAF-12 lit1-tk-luc reporter, luminescence; 0% DMSO, 100% Δ7-dafachronic acid; activation, % at 6.8 µM; 1.4% of 370,000 active; AID 652067;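 active = activation above the mean of all tested compounds plus 3 SD, cut at about 5.5% in these data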;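 also: 100% = response to 3 µM Δ7-dafachronic acid high control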
hgDAF12 agonist: hgDAF-12 agonism, primary luciferase screen | HEK293 GAL4-hgDAF12 UAS-luciferase reporter, agonist luminescence; normalized to butyrate control | 1.8% of 370,000 active | AID 687014 | activation, % at 6.8 µM;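 active = activation above a cutoff set at the mean of all screened compounds plus 3 SD, cut at about 10% in these data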;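 also: 0% = DMSO wells and 100% = sodium butyrate wells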
ssDAF-12 act: S. stercoralis DAF-12 activation, primary screen | HEK293 ssDAF-12/GRIP1 lit1-tk-luc reporter, luminescence; % of 3 µM dafachronic acid response | activation, % at 6.8 µM | 1% of 370,000 active | AID 652126;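 active = activation above the mean over all tested compounds plus 3 SD, cut at about 0.9% in these data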;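 also: 0% = DMSO-only wells and 100% = 3 µM delta7-dafachronic acid wells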
DAX1 inh-2: blocks DAX1 repression of SF-1 activated StAR promoter. inhibition, % at 6.8 µM. HEK293T StAR-luciferase reporter, SF-1/DAX-1 repression relief. AID 652010. 1.1% of 370,000 active;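 active = inhibition above the mean over all tested compounds plus 3 SD, cut at about 3.6% in these data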;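 also: 0% = DAX-1 cells with DMSO and 100% = cells lacking DAX-1 with DMSO; higher inhibition means more luminescence from relief of DAX-1 repression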
FXN GAA850 act: frataxin GAA850 promoter activation. 0.56% of 360,000 active. HEK293 lucGAA850 FXN promoter luciferase reporter, 24 h; percent of 10 µM SAHA response. activation, % at 6 µM. AID 540364;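 active = activation above the average of all compounds screened plus 3 SD, cutoff fixed separately per campaign, cut at about 7.5% in these data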;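 also: 0% = DMSO wells and 100% = 10 µM SAHA wells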
hgDAF12 ag: hgDAF-12 agonism, confirmation assay | shares compounds with hgDAF12 agonist | HEK293 GAL4-hgDAF12 luciferase reporter, agonist mode; percent of butyrate response | activation, % at 6.8 µM | 80% of 3,300 active | AID 743050;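 active = mean activation over triplicate wells above the hit cutoff derived from the earlier primary screen, cut at about 11% in these data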;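 also: 0% = DMSO low control and 100% = 2 mM sodium butyrate high control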
LXR ag 2: activates human LXR-beta, counter-screen for DAF-12 agonists | shares compounds with hgDAF12 agonist | activation, % at 6.8 µM | HEK293 Gal4-LXR luciferase reporter, 24 h | 3,300 tested, under 10 active | AID 743051;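 active = mean activation of the triplicate above a set limit carried over from the primary screen, none filed active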
Target sequence (P55055 whole entry, looked up, the tested form may be a part): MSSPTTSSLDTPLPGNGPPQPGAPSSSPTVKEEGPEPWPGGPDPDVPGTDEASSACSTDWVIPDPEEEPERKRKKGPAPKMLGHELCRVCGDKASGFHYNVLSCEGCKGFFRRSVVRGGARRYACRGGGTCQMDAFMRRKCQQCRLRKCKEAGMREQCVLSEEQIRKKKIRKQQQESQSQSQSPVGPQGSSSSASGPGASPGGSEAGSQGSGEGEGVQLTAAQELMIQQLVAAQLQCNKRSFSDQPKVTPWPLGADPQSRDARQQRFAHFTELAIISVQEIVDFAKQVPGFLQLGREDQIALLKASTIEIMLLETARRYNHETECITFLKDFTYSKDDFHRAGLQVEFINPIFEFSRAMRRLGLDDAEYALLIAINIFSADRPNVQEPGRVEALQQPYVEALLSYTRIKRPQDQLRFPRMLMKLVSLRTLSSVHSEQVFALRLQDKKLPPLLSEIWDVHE
Starred values were filed as active, the others as inactive; x = not tested or not shown.

SMILES	DAX1 inh-1	hcDAF-12 act	hgDAF12 agonist	ssDAF-12 act	DAX1 inh-2	FXN GAA850 act	hgDAF12 ag	LXR ag 2
CCN(C(=O)[C@@H](C1CC1)[C@@H](O)c1ccc(C(C)=O)cc1)c1ccccc1	x	-2.0	-2.4	-1.3	0.0	x	x	x
Cc1ccc(S(=O)(=O)/N=C(/NNC(=O)c2cccc(Cl)c2)c2ccccc2)cc1	1.1	4.9	13.9*	0.9	2.5	6.2	21.2*	0.9
COc1ccccc1N(C)S(=O)(=O)c1ccc(C(=O)NC(C)c2ccccc2)cc1 (configuration not stated)	-0.2	-0.5	-0.4	-1.4	0.2	-0.9	x	x
N#Cc1c(NC(=O)c2cnccn2)sc2c1CCCC2	2.5	4.3	14.3*	-0.8	-1.0	-1.0	12.8*	0.4
Cc1ccc(-c2nc3ccc(C)cn3c2Cc2cccc(F)c2)cc1	x	3.5	14.7*	0.0	3.6*	x	5.1	0.2
N#C/C(=C/c1ccc(-c2ccccc2[N+](=O)[O-])o1)C(N)=O	0.0	0.5	1.3	-0.7	-0.1	1.5	x	x
CCCN1C(=O)/C(=C/c2ccncc2)SC1=S	-0.6	0.2	-1.2	-1.3	-0.6	2.2	x	x
C/C(CC(=O)Nc1ccc(Cl)cc1C(F)(F)F)=N\NC(=O)c1cccs1	8.6*	5.4	14.1*	0.3	1.8	5.2	4.8	0.1
COc1ccc(C(CC(=O)c2ccc(O)cc2)S(=O)(=O)c2ccc(C)cc2)cc1 (configuration not stated)	1.3	5.4	9.9	0.4	0.1	0.9	x	x
COc1ccccc1NC(=O)OC1CC2CC1[C@H]1CCCCN1[C@H]2Cc1ccccc1 (some centres not stated)	x	-0.4	-1.0	-0.6	-0.1	x	x	x
O=C(NNC1=C(C(=O)C(F)(F)F)CCC1)c1cccc(O)c1	2.5	1.7	13.4*	-0.3	4.3*	1.2	5.7	0.0
Cc1ccc(C(=O)Nc2nnc(-c3ccco3)o2)cc1C	0.2	2.8	14.4*	1.1*	0.1	1.5	6.0	0.1
COc1cc(OC)cc(C(C)c2ccc(-c3ccccc3)cc2)c1 (configuration not stated)	x	-2.0	-1.7	-1.4	x	x	x	x
CCN(C(=O)CSc1nnc(-c2cccnc2)n1Cc1ccco1)c1ccccc1C	x	-1.1	2.8	-1.6	0.4	x	x	x
Cc1noc(NS(=O)(=O)c2ccc(N/C=C/C(=O)c3ccncc3)cc2)c1C	0.2	0.9	1.7	-0.8	-0.2	0.9	x	x
C/C(=N\NC(=O)c1nnn(-c2nonc2N)c1CN(C)c1ccccc1)c1cccnc1	-0.5	5.5	13.4*	0.6	1.7	-1.3	0.1	0.1
CC(C)(C)c1ccc(/C=C/C(=O)Nc2cccnc2)cc1	2.1	3.6	15.7*	-0.2	2.2	2.5	13.5*	0.8
CCCCCCCCN1C(=O)N2Cc3ccccc3C2CS1(=O)=O (configuration not stated)	x	-1.0	-0.5	-0.6	-0.7	x	x	x
CCCCc1nc2cc(C(=O)N(C)CCc3cn[nH]c3)ccc2o1	0.1	-0.3	2.5	-1.2	-0.1	2.1	x	x
CCCc1nc2ccc(C)cn2c1Cc1ccc(C)cc1	x	4.5	13.8*	-0.2	1.3	x	9.3	0.5
CCN(CC)c1ccc(NC(=O)c2ccc(Br)o2)cc1	5.0*	2.6	15.7*	0.4	3.6	1.3	15.2*	0.9
CCCN(CCC)CC(O)Cn1cc(/C=C/C(=O)c2cccs2)c2ccccc21 (configuration not stated)	-0.8	4.7	26.5*	-0.7	0.5	-3.3	-0.2	0.0
CC(=O)Nc1ccc(-c2ccnc3c2CC(C(=O)NCCc2ccccc2)O3)cc1 (configuration not stated)	x	-1.0	-1.1	-0.9	0.2	-0.1	x	x
O=C(NCC1CCN(C(=O)C(=O)c2cccs2)CC1)c1cccnc1	x	1.0	3.0	-0.7	0.1	x	x	x
Cn1c(Nc2ccc(F)cc2)nc2ccccc21	0.3	-0.9	0.5	-0.2	-0.5	0.8	x	x
SMILES	DAX1 inh-1	hcDAF-12 act	hgDAF12 agonist	ssDAF-12 act	DAX1 inh-2	FXN GAA850 act	hgDAF12 ag	LXR ag 2
COC(=O)N1N=C(c2ccc(Br)cc2)CC1(O)C(F)(F)F (configuration not stated)	0.1	1.2	13.6*	1.6*	2.7	4.1	11.3*	0.5
C[C@H]1Cn2cnc(C(=O)N(C)Cc3ccccc3)c2C(=O)N1	x	1.2	29.5*	0.1	0.2	x	-0.5	0.0
O=C(O)c1ccc2c(c1)C(=O)N(c1cccc(-c3nc4ccccc4s3)c1)C2=O	0.6	0.1	15.6*	-0.9	1.1	3.3	3.1	0.1
Cc1ccc(NC(=O)c2cc(C)on2)cc1	0.3	0.3	15.3*	-1.1	1.9	3.7	9.5	0.5
CCn1cnc2sc(-c3ccccc3)cc2c1=O	0.8	3.6	16.5*	0.9*	1.8	4.9	15.8*	0.7
O=Cc1ccc(OCC(=O)N2CCc3ccccc32)c(Br)c1	0.3	2.2	6.8	-0.3	2.1	2.3	x	x
COc1ccc(NC(=S)NC(=NS(=O)(=O)c2ccc(Cl)cc2)c2ccccc2)cc1	2.0	2.4	13.3*	0.6	3.1	1.5	9.5	0.4
Nc1nnc(-c2ccc(Cl)cc2Cl)s1	1.1	1.6	15.2*	-0.7	1.4	3.0	9.5	0.4
CC(=O)c1sc(Nc2nc3cc4c(cc3s2)OCO4)nc1C	0.6	-1.2	2.5	-1.7	2.0	5.0	x	x
Cc1nc(NC(=O)c2ccccc2)sc1C	2.7	3.4	13.6*	1.0*	2.5	4.8	15.9*	0.8
CCOc1ccc(-c2nnc(-c3ccccc3)o2)cc1	0.8	6.0*	13.8*	0.8	2.9	-1.3	11.7*	0.7
O=C(NCCc1ccccc1)NC1CCCCC1	1.1	5.3	14.3*	-0.1	2.8	2.4	9.7	0.6
Cn1[nH]c2c(c1=O)[C@H](c1ccc(F)cc1)O[C@H](CCc1ccccc1)C2	x	-0.3	-0.9	-1.3	-0.7	x	x	x
C=CCN=C1NC(c2ccc(C(F)(F)F)cc2)C(C(=O)OC)=C(C)N1C (configuration not stated)	x	-0.9	1.6	-1.2	-0.7	x	x	x
CC1=C(C(N)=O)C(c2cccs2)n2ncnc2N1 (configuration not stated)	3.6	-0.9	0.9	-1.2	0.1	1.9	x	x
C/C=C/COC(=O)c1[nH]c2c(c1C)C(=O)CC(c1ccco1)C2 (configuration not stated)	-4.2	-1.9	-2.6	-0.2	2.4	-3.0	x	x
